Assay outcomes deposited in PubChem by several laboratories.
Compounds with a hit are over-represented: about 27% of the library has one in this group of screens.
sEH act: soluble epoxide hydrolase activators, primary screen, biochemical, human sEH. Bifunctional epoxide hydrolase 2 (Homo sapiens), P34913. purified human sEH enzymatic activity, activator screen. activation, % at 2 µM. 91,000 compounds, 0.04% hits; in the data active means activation above about 37%
CYP2C9 act: human CYP2C9 activators, primary screen, biochemical, luminescence. Cytochrome P450 2C9 (Homo sapiens), P11712. recombinant CYP2C9, luciferin-H conversion; active compounds read high; factor 1 = untreated enzyme, 0 = blocked. activation factor at 5 µM. 96,000 compounds, 1.4% hits. AID 1024, 2008;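 active means activation factor of 2 or more for CYP2C9 at a 5 µM dose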;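 further: 0 = sulfaphenazole-blocked wells and 1 = vehicle-only wells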
CYP2C19 activ: human CYP2C19 activators, primary screen, biochemical, luminescence; Cytochrome P450 2C19 (Homo sapiens), P33261; recombinant CYP2C19, luciferin-H EGE luminescence; active compounds read high; 0 = fully inhibited enzyme, 1 = untreated enzyme; activation factor at 5 µM; 96,000 tested, under 10 active; AID 1025, 2008;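 active means activation factor of at least 2 at 5 µM in the primary screen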;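 further: 0 = wells with 2.5 mM tranylcypromine and 1 = vehicle-only wells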
Target sequence (P33261 whole entry, looked up): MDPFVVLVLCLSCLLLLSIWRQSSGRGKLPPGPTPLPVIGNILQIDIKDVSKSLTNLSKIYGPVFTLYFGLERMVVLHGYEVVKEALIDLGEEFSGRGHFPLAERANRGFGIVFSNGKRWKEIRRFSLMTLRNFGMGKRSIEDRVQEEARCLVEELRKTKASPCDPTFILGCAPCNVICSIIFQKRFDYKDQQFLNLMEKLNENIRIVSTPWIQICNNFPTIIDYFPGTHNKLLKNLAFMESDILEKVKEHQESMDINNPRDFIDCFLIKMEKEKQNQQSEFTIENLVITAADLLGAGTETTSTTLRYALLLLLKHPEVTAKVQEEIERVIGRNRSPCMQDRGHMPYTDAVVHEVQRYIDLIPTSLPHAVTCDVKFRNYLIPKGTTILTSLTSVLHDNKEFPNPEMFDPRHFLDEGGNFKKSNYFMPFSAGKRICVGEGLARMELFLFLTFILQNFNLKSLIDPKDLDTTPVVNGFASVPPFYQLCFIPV
CYP2C19 inh: blockers of cytochrome P450 2C19 activity – biochemical, luminescence, ADME assay, primary screen; P33261; CYP2C19 Supersomes, luciferin-H EGE luminescence, 30 min; inhibition, % at 5 µM; 96,000 compounds, 21% hits; AID 778, 2007;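 active means CYP2C19 inhibition above a set limit at 5 µM in the primary screen, cut at about 50% in these data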;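 further: plate controls were negative control wells for no effect and 2.5 mM tranylcypromine positive control for full effect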
sEH inh: soluble epoxide hydrolase inhibitors, primary screen, biochemical, human sEH | inhibition, % at 2 µM | recombinant human sEH enzymatic activity assay | 91,000 compounds, 0.34% hits; in the data active means inhibition above about 80%
CYP2C9 inh: blockers of cytochrome P450 2C9 activity – biochemical, luminescence, ADME assay, primary screen; P11712; CYP2C9 Supersomes, luciferin-H conversion; inhibition, % at 5 µM; 96,000 compounds, 20% hits; AID 777, 2007;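 active means blocking of liver enzyme CYP2C9 beyond about 50% at 5 µM, limit read from the data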
* hit, by the source's call; · = no result given.

SMILES	sEH act	CYP2C9 act	CYP2C19 activ	CYP2C19 inh	sEH inh	CYP2C9 inh
O=C(Cc1ncc(C(F)(F)F)cc1Cl)N1CCN(c2cccc(Cl)c2)CC1	13.1	1.6	0.2	83.6*	-11.1	-59.6
COCc1n[nH]c(=S)n1-c1ccccc1	-6.0	1	0.9	12.1	0.5	3.7
Fc1ccc(CSc2nc3ccccc3[nH]2)cc1	-0.1	0.4	0.1	93.4*	2.7	55.5*
COCCn1c(CNc2ccc(F)cc2)nnc1SCC(=O)Nc1ccc(OC)cc1OC	-5.2	1.1	1.1	-10.2	3.5	-10.3
Cc1cccc(N(CC(=O)N2CCCC2)S(=O)(=O)c2ccccc2)c1	-0.6	0.3	0.4	57.6*	2.0	73.0*
FC(F)(F)c1cnc2c(-c3ccc(Cl)cc3Cl)noc2c1	3.2	0.9	0.8	19.5	-4.4	9.6
CCOC(=O)N1CCN(S(=O)(=O)c2ccc(OC)c(Cl)c2Cl)CC1	2.6	1.9	0	99.1*	2.6	-93.5
O=C1/C(=C\c2ccccc2)CCc2c1[nH]c1ccccc21	17.7	0.7	0.1	91.0*	-18.2	26.0
C/C(=C\C(=O)c1cccnc1)Nc1ccc(C(=O)O)cc1	5.8	0.7	1.2	-15.2	-6.3	33.3
Cc1cccc(N(C(=O)CCC(=O)Nc2cccnc2)C(C(=O)NC2CCCC2)c2ccncc2)c1 (stereo not drawn)	2.7	·	·	·	0.5	·
O=C(CCN1C(=O)COc2ccccc21)NCCN1CCc2ccccc2C1	8.0	1	1.1	-5.6	-3.8	-3.3
Cc1cccc(Cn2c(=O)n(-c3ccc(CC(=O)NCc4ccco4)cc3)c(=O)c3sccc32)c1	-4.5	1	1.2	-15.1	6.6	-1.7
CCCc1n[nH]c2c1/C(=N/O)CC(c1ccccc1)C2 (stereo not drawn)	1.3	0.6	0.2	77.2*	1.6	35.2
O=C1CC(c2c[nH]c3ccccc23)C(=O)N1c1ccccc1 (stereo not drawn)	-10.0	·	·	·	10.4	·
CS(=O)(=O)N(CC(=O)N1CCN(c2ccc(F)cc2)CC1)c1ccc(F)c(Cl)c1	-14.6	1.9	0.3	71.2*	13.1	-86.8
CN(CCOC(=O)c1cccc(Br)c1)C(C)(C)C	16.3	0.4	0.8	24.7	-14.7	60.3*
COc1ccc(NC(=O)CSc2nc3ncccc3[nH]2)cc1OC	1.6	0.6	0.9	8.1	-2.5	40.6
Cc1onc(-c2c(F)cccc2Cl)c1C(=O)Nc1cccc2nsnc12	-1.7	0.5	0.8	23.8	5.6	54.4*
Cc1cc(CCN2CCC(=O)NC2=O)ccc1OC(C)C	-5.3	0.9	0.5	51.2*	5.0	7.4
CCOc1cc(N2CCOCC2)c(OCC)cc1NS(=O)(=O)c1ccc(Cl)s1	8.6	0.4	0.1	93.1*	-9.2	60.2*
COc1ccc(OC)c(N(CC(=O)Nc2cccnc2)S(=O)(=O)c2ccc(OC)c(OC)c2)c1	-6.9	0.1	0.1	88.0*	9.4	90.1*
Cc1ccc(CC(=O)NCC(C)C)cc1	4.4	0.8	0.2	79.3*	-4.3	15.3
CC1(c2ccncc2)Nc2ccccc2-c2nc3ccccc3n21 (stereo not drawn)	-10.0	0.1	0	96.7*	14.5	90.4*
COc1ccccc1OCC(=O)NCC1CCCCC1	2.0	1.1	0.1	94.7*	1.0	-11.1
CCN(CC(=O)Nc1cccc(OC)c1)C(=O)c1ccc(C)s1	5.0	0.3	0.2	76.3*	-3.0	72.4*
SMILES	sEH act	CYP2C9 act	CYP2C19 activ	CYP2C19 inh	sEH inh	CYP2C9 inh
COc1ccccc1-n1c(C)cc(C=O)c1C	2.2	0.5	0.8	24.3	-2.9	54.4*
O=C(NCCc1ccccc1)C1CCN(S(=O)(=O)c2ccc(-c3nn[nH]n3)cc2)CC1	-6.5	0.2	1	4.6	4.2	83.1*
CCOC(=O)CNC(=O)CSc1nc(NCc2ccccc2)nc(N(C)C)n1	-5.0	0.6	0.5	53.1*	7.6	40.8
CCCS(=O)(=O)N1CCCC(C(=O)NCC2CCCO2)C1 (stereo not drawn)	0.7	1	1	1.0	-3.5	2.4
CC1(C)CC(=O)C2=C(C1)NC(=O)CC2c1ccc(N(CCC#N)CCC#N)cc1 (stereo not drawn)	·	1.1	1.1	-7.1	·	-8.5
Cc1nn2c(-c3ccc(Cl)cc3Cl)nnc2s1	13.8	0.9	0.5	51.7*	-15.4	12.6
CCC(CC)n1[nH]c(=O)cc1N	-1.0	·	·	·	3.5	·
COC(=O)Cc1c(C)nc2nc(-c3ccco3)[nH]n2c1=O	-3.3	·	·	·	6.4	·
O=C1Nc2cc(Cl)c(Cl)cc2N(O)N1c1cccc(Cl)c1	16.7	0.5	1.1	-9.8	-17.0	52.1*
COc1ccc(/C=C/C(=O)c2ccc(NC(=O)c3cccs3)cc2)cc1OC	0.0	0.3	0.7	33.7	1.1	71.9*
CC(C(=O)Nc1sc2c(c1C(=O)NCc1ccco1)CCCC2)N1C(=O)c2ccccc2C1=O (stereo not drawn)	-9.2	0.9	1.1	-6.4	10.0	8.0
Cc1ccc(-c2nnn(CC(=O)N3CCCc4ccccc43)n2)cc1	7.9	0.6	0.9	12.1	-9.6	38.6
Clc1ccc(Nc2ccc(-n3ccnc3)nn2)cc1Cl	-1.7	0	0	99.7*	4.2	98.7*
Clc1ccc(OCCN2CCCCC2)c(Cl)c1	0.3	1	0.5	45.9	-3.1	2.7
CCCCOCP(=O)(CC)COCCCC	7.7	1	0.7	31.7	-8.4	3.3
CCOC(=O)c1nnn(-c2nonc2-n2cccc2)c1CN1CCC(C)CC1	-7.0	0.9	1.1	-8.1	5.2	10.2
Cc1cccc(NC(=O)c2snc3c(=O)[nH]cnc23)c1	-8.4	0.5	0.7	33.5	7.9	51.7*
CCc1nnc(NC(=O)CC(CN(C)S(=O)(=O)c2ccccc2)c2ccccc2)s1 (stereo not drawn)	0.0	0.6	0.8	24.0	1.6	43.9
CC1(C)Cc2c(C#N)c(N)sc(=S)c2CS1	2.0	0.8	1	4.4	-2.3	22.1
Cn1c(SCc2nc(-c3ccc(Br)cc3)no2)nnc1-c1ccco1	-5.6	0.7	0.9	5.7	8.4	25.1
CC1=C(C(=O)OC(C)C)C(c2ccco2)NC(=O)N1 (stereo not drawn)	-1.3	1.2	1.1	-11.0	1.0	-17.1
CC(NC(=O)c1cc(-c2ccc(Br)cc2)on1)c1ccccc1 (stereo not drawn)	17.1	0.8	1	3.5	-16.8	19.3
C=CCc1ccc(OCC(O)COc2ccc(CC=C)cc2OC)c(OC)c1	-10.8	0.1	0	96.9*	10.4	92.9*
CCCn1c(SCC(=O)NCCc2ccc(Cl)cc2Cl)n[nH]c1=O	-23.6	0.6	0.7	26.8	22.6	35.4
